The target of the first test is ETV1 (Homo sapiens, UniProt P50549 1-477). As to the kind of experiment: DAPPL (digital affinity profiling via proximity ligation, sequencing); 10 mM Tris-HCl pH 7.5, 50 mM NaCl, 1 mM DTT, 4% glycerol, room temperature, 30 min; GST-TFs on glutathione beads, 16-mer random dsDNA library, 0.1% formaldehyde crosslink after washing; high values mean tight binding. To be noted: protein: recombinant; tags: N-terminal GST; dsDNA, one strand shown. In outline:
(§1)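 Human transcription factors carrying a GST fusion were produced in yeast, bound to glutathione beads, tagged with DNA barcodes and pooled together with a tag-only sample. Each pool was held with 200 nmole of a random double-stranded 16-mer DNA library in Tris/NaCl/DTT/glycerol buffer for 30 min at room temperature, then washed, crosslinked in 0.1% formaldehyde, proximity-ligated with BsaI/T4 ligase (1 h, 37 °C), PCR-amplified and sequenced on an Illumina NextSeq500. Binding signal is the read frequency of each hexamer for a given factor divided by its frequency in the tag-only sample.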
ETV1, sequence (P50549 whole entry, the tested form may be a part): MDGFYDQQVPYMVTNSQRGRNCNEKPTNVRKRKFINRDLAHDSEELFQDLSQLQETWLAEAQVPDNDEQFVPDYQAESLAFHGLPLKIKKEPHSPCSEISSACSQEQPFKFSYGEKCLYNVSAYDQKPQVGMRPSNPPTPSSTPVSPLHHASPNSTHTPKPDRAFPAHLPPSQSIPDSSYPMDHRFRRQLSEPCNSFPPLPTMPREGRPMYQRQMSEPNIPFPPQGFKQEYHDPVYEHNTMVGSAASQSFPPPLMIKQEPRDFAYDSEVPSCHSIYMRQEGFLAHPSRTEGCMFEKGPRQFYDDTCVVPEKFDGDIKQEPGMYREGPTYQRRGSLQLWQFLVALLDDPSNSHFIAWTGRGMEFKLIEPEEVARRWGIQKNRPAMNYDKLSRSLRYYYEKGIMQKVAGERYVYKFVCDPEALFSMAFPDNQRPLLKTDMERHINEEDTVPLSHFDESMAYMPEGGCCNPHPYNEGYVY
On to GCTCTA, for which the binding signal is 1.11 fold enrichment (6-mer frequency, TF over GST control).
The same measure, in the same setting: then TCCGGT, with 3.87 fold enrichment (6-mer frequency, TF over GST control); and ATTTTG, with 1.31 fold enrichment (6-mer frequency, TF over GST control); and CCCCTC, with 1.51 fold enrichment (6-mer frequency, TF over GST control).
On the same count and under the same terms, the value for ATGTTA was 1.3 fold enrichment (6-mer frequency, TF over GST control); that for TTGGTG was 1.41 fold enrichment (6-mer frequency, TF over GST control).
Still for that read-out and setting: the value for TCCTCC was 1.53 fold enrichment (6-mer frequency, TF over GST control).
For the sequence TTTCGA, the binding signal is 1.5 fold enrichment (6-mer frequency, TF over GST control).
Still for that read-out and setting: then CAAAAA, with 1.22 fold enrichment (6-mer frequency, TF over GST control); and TGCTTC, with 2.19 fold enrichment (6-mer frequency, TF over GST control); and TCACTC, with 1.18 fold enrichment (6-mer frequency, TF over GST control).
Consider ATACAA, for which the binding signal was 1.13 fold enrichment (6-mer frequency, TF over GST control).
With TTTTGG, the binding signal was 1.55 fold enrichment (6-mer frequency, TF over GST control).
On the same count and under the same terms, then TAACTG, with 1.09 fold enrichment (6-mer frequency, TF over GST control).
In the case of CAATCT, the binding signal was 1.26 fold enrichment (6-mer frequency, TF over GST control).
Still for that read-out and setting: the value for ATTATT was 1.29 fold enrichment (6-mer frequency, TF over GST control); that for AGTGCT was 1.32 fold enrichment (6-mer frequency, TF over GST control); that for TGGATG was 1.54 fold enrichment (6-mer frequency, TF over GST control).
Still for that read-out and setting: the value for TAATCT was 1.52 fold enrichment (6-mer frequency, TF over GST control); that for TGCTCC was 1.31 fold enrichment (6-mer frequency, TF over GST control).
Take CTGGTT: the binding signal was 1.3 fold enrichment (6-mer frequency, TF over GST control).
On to AATTAC, for which the binding signal was 1.34 fold enrichment (6-mer frequency, TF over GST control).
The same measure, in the same setting: the value for TTAAGG was 1.15 fold enrichment (6-mer frequency, TF over GST control).
The same measure, in the same setting: the value for ACTACG was 1.25 fold enrichment (6-mer frequency, TF over GST control).
On the same count and under the same terms, then CTATGC, with 1.55 fold enrichment (6-mer frequency, TF over GST control); and TCATCC, with 1.35 fold enrichment (6-mer frequency, TF over GST control); and GTATCT, with 1.15 fold enrichment (6-mer frequency, TF over GST control).
Turning to TCATTT, the binding signal was 1.41 fold enrichment (6-mer frequency, TF over GST control).
On the same count and under the same terms, the value for CTCTCT was 1.49 fold enrichment (6-mer frequency, TF over GST control); that for AAGTTA was 1.23 fold enrichment (6-mer frequency, TF over GST control); that for ATCACC was 1.1 fold enrichment (6-mer frequency, TF over GST control).
Still for that read-out and setting: then ATCCTT, with 1.67 fold enrichment (6-mer frequency, TF over GST control).
Still for that read-out and setting: the value for GGTATT was 1.16 fold enrichment (6-mer frequency, TF over GST control); that for CATATA was 1.06 fold enrichment (6-mer frequency, TF over GST control); that for TACCTC was 1.29 fold enrichment (6-mer frequency, TF over GST control).
On to ACGAAT, for which the binding signal is 1.14 fold enrichment (6-mer frequency, TF over GST control).
The same measure, in the same setting: the value for AATTGC was 1.35 fold enrichment (6-mer frequency, TF over GST control); that for TTAAAG was 1.15 fold enrichment (6-mer frequency, TF over GST control).
CTATTC: the binding signal was 1.28 fold enrichment (6-mer frequency, TF over GST control).
For TTTTGT, the binding signal was 1.32 fold enrichment (6-mer frequency, TF over GST control).

The next test deals with T1, ERF (Homo sapiens, UniProt P50548 1-548).
T1 sequence: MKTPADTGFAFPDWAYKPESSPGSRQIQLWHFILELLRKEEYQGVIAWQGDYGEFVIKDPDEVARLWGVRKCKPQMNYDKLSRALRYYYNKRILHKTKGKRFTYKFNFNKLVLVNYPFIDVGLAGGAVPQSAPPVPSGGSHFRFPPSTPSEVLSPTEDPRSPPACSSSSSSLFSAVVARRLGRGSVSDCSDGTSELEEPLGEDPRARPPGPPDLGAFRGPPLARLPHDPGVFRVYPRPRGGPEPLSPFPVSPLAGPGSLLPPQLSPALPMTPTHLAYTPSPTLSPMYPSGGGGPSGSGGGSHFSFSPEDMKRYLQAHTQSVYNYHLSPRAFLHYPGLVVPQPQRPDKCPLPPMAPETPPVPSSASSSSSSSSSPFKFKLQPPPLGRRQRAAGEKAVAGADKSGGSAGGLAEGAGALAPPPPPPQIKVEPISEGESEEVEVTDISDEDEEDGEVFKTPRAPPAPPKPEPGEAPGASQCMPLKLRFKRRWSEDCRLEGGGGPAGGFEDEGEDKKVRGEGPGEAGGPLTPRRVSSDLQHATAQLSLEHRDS
The test is described as above. To be noted: protein: recombinant; tags: N-terminal GST; dsDNA, one strand shown. In short, it runs like this:
as §1
With GCTCTA, the binding signal is 1.27 fold enrichment (6-mer frequency, TF over GST control).
As to TCCGGT, the binding signal is 3.43 fold enrichment (6-mer frequency, TF over GST control).
On the same count and under the same terms, the value for ATTTTG was 1.24 fold enrichment (6-mer frequency, TF over GST control); that for CCCCTC was 1.43 fold enrichment (6-mer frequency, TF over GST control).
Take ATGTTA: the binding signal is 1.21 fold enrichment (6-mer frequency, TF over GST control).
Same read-out and setting: the value for TTGGTG was 1.28 fold enrichment (6-mer frequency, TF over GST control).
On the same count and under the same terms, the value for TCCTCC was 1.46 fold enrichment (6-mer frequency, TF over GST control).
Still for that read-out and setting: then TTTCGA, with 1.61 fold enrichment (6-mer frequency, TF over GST control); and CAAAAA, with 1.15 fold enrichment (6-mer frequency, TF over GST control); and TGCTTC, with 1.81 fold enrichment (6-mer frequency, TF over GST control).
Take TCACTC: the binding signal is 1.27 fold enrichment (6-mer frequency, TF over GST control).
Still for that read-out and setting: then ATACAA, with 1.15 fold enrichment (6-mer frequency, TF over GST control); and TTTTGG, with 1.47 fold enrichment (6-mer frequency, TF over GST control); and TAACTG, with 1.11 fold enrichment (6-mer frequency, TF over GST control).
Still for that read-out and setting: then CAATCT, with 1.21 fold enrichment (6-mer frequency, TF over GST control).
Same read-out and setting: then ATTATT, with 1.11 fold enrichment (6-mer frequency, TF over GST control); and AGTGCT, with 1.41 fold enrichment (6-mer frequency, TF over GST control).
As to TGGATG, the binding signal is 1.46 fold enrichment (6-mer frequency, TF over GST control).
TAATCT: the binding signal was 1.39 fold enrichment (6-mer frequency, TF over GST control).
The same measure, in the same setting: the value for TGCTCC was 1.42 fold enrichment (6-mer frequency, TF over GST control); that for CTGGTT was 1.2 fold enrichment (6-mer frequency, TF over GST control).
The same measure, in the same setting: then AATTAC, with 1.35 fold enrichment (6-mer frequency, TF over GST control); and TTAAGG, with 1.16 fold enrichment (6-mer frequency, TF over GST control).
On the same count and under the same terms, the value for ACTACG was 1.34 fold enrichment (6-mer frequency, TF over GST control); that for CTATGC was 1.34 fold enrichment (6-mer frequency, TF over GST control); that for TCATCC was 1.2 fold enrichment (6-mer frequency, TF over GST control).
Take GTATCT: the binding signal is 1.16 fold enrichment (6-mer frequency, TF over GST control).
Same read-out and setting: the value for TCATTT was 1.37 fold enrichment (6-mer frequency, TF over GST control); that for CTCTCT was 1.63 fold enrichment (6-mer frequency, TF over GST control); that for AAGTTA was 1.24 fold enrichment (6-mer frequency, TF over GST control).
Turning to ATCACC, the binding signal is 1.13 fold enrichment (6-mer frequency, TF over GST control).
Same read-out and setting: the value for ATCCTT was 1.56 fold enrichment (6-mer frequency, TF over GST control); that for GGTATT was 1.2 fold enrichment (6-mer frequency, TF over GST control); that for CATATA was 1.04 fold enrichment (6-mer frequency, TF over GST control).
The same measure, in the same setting: then TACCTC, with 1.32 fold enrichment (6-mer frequency, TF over GST control).
On the same count and under the same terms, then ACGAAT, with 1.17 fold enrichment (6-mer frequency, TF over GST control); and AATTGC, with 1.43 fold enrichment (6-mer frequency, TF over GST control).
With TTAAAG, the binding signal is 1.25 fold enrichment (6-mer frequency, TF over GST control).
Same read-out and setting: the value for CTATTC was 1.33 fold enrichment (6-mer frequency, TF over GST control).
The same measure, in the same setting: then TTTTGT, with 1.33 fold enrichment (6-mer frequency, TF over GST control).

Another test addresses T2, ETV3L (Homo sapiens, UniProt Q6ZN32 1-361).
T2 sequence: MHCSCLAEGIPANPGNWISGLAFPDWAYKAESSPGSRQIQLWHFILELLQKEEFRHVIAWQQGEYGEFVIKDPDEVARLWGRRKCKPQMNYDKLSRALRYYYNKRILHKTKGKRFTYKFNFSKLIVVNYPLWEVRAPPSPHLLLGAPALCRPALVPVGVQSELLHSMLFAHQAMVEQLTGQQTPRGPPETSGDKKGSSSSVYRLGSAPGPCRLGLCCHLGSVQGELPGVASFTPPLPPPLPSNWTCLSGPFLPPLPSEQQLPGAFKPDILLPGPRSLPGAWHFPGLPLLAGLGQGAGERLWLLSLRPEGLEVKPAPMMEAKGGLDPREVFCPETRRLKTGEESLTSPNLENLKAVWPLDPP
Described as above. To be noted: protein: recombinant; tags: N-terminal GST; dsDNA, one strand shown. In short, it runs like this: as §1
As to GCTCTA, the binding signal is 1.24 fold enrichment (6-mer frequency, TF over GST control).
On the same count and under the same terms, then TCCGGT, with 3.57 fold enrichment (6-mer frequency, TF over GST control); and ATTTTG, with 1.29 fold enrichment (6-mer frequency, TF over GST control); and CCCCTC, with 1.4 fold enrichment (6-mer frequency, TF over GST control).
The same measure, in the same setting: then ATGTTA, with 1.2 fold enrichment (6-mer frequency, TF over GST control).
TTGGTG: the binding signal is 1.25 fold enrichment (6-mer frequency, TF over GST control).
Same read-out and setting: the value for TCCTCC was 1.55 fold enrichment (6-mer frequency, TF over GST control).
Still for that read-out and setting: then TTTCGA, with 1.54 fold enrichment (6-mer frequency, TF over GST control).
On the same count and under the same terms, the value for CAAAAA was 1.15 fold enrichment (6-mer frequency, TF over GST control); that for TGCTTC was 2.16 fold enrichment (6-mer frequency, TF over GST control); that for TCACTC was 1.16 fold enrichment (6-mer frequency, TF over GST control).
On to ATACAA, for which the binding signal is 1.12 fold enrichment (6-mer frequency, TF over GST control).
Same read-out and setting: the value for TTTTGG was 1.48 fold enrichment (6-mer frequency, TF over GST control); that for TAACTG was 1.23 fold enrichment (6-mer frequency, TF over GST control); that for CAATCT was 1.14 fold enrichment (6-mer frequency, TF over GST control).
As to ATTATT, the binding signal was 1.17 fold enrichment (6-mer frequency, TF over GST control).
Same read-out and setting: then AGTGCT, with 1.32 fold enrichment (6-mer frequency, TF over GST control); and TGGATG, with 1.53 fold enrichment (6-mer frequency, TF over GST control).
As to TAATCT, the binding signal was 1.32 fold enrichment (6-mer frequency, TF over GST control).
Same read-out and setting: the value for TGCTCC was 1.45 fold enrichment (6-mer frequency, TF over GST control).

The values are drawn from PMC7862700, “An all-to-all approach to the identification of sequence-specific readers for epigenetic DNA modifications on cytosine”.
